From PubChem
Sampled rows, rich in hits. Any-hit rate of the full collection: about 12%.
FMDV inh: foot and mouth disease virus antiviral activity | FMDV antiviral cell-based qHTS | Potency, µM (highest dose often 57.9 µM), most hits filed as inhibitors | 410,000 tested, 1.2% active | AID 1159524; calls by dose curve; tested in HEK293T cells; note: read-out not given here; nearly all actives have a fitted effect of over 45% in size
CHX counter: counter-screen hit for Shiga toxin inhibitors, cycloheximide; cell reporter, cycloheximide protein synthesis inhibition counterscreen; max response, %; 300,000 tested, 12% active; in the data active = max response mostly above about 13%, no sharp cut-off; inactive = mostly below about 14%; note: read at 38.3 µM for the half of the compounds with a filed dose
Sm TGR inh: inhibitors of Schistosoma mansoni thioredoxin glutathione reductase; Q962Y6; purified TGR, DTNB reduction, TNB absorbance 405 nm; AID 485364; Potency, µM (top dose mostly 114 µM), hits mostly inhibitors; 360,000 tested, 3% active; active = well fitted inhibition curve with a large enough effect; inconclusive = small, poorly fitted or top-dose-only effect; inactive = no such curve, though single readings can be large or run the other way; note: nearly all actives have a fitted effect of over 60% in size
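Kinetic colorimetric format: TGR-catalysed, NADPH-driven DTNB reduction monitored via TNB absorbance. Enzyme dispensed at 20 nM; compound exposure 15 min at room temperature before reaction start.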
Shiga toxin inh: inhibitors of Shiga toxin in Vero cells. Vero cells, Shiga toxin protein synthesis inhibition reporter. AID 2315. 290,000 tested, 9.2% active. inhibition, % at 38.7 µM; in the data active = inhibition mostly above about 28%, no sharp cut-off; inactive = mostly below about 43%
Numbers stand for hits; – = inactive; ? = inconclusive; · = no result shown; + = active, no number.

SMILES	FMDV inh	CHX counter	Sm TGR inh	Shiga toxin inh
NC1=NC(=Nc2ccc(Br)cc2)c2ccccc21	–	26	–	62
Clc1ccc(Cn2c(/C=C/c3ccco3)nc3ccccc32)cc1	–	215.6	28.2µM	187.4
Oc1ccc(-[n+]2c(-c3ccccc3)cc(-c3ccccc3)cc2-c2ccccc2)cc1	10µM	·	–	·
O=C(CN1CCOCC1)Nc1ccc(-c2nc3ccccc3[nH]2)cc1	–	27	–	76
COc1ccc(C=C2c3ccccc3C(=O)c3ccccc32)c(OC)c1	·	–	–	–
CCC(C)c1ccc(NC(=O)COC(=O)CCNC(=O)c2ccco2)cc1 (stereo not given)	–	·	–	·
CC1CCN(c2nc(NCc3ccco3)nc(N)c2[N+](=O)[O-])CC1	?	–	–	–
O=C(Nc1ccn(Cc2ccccc2)n1)c1ccc(F)cc1	–	45	–	85
CC1CCN(C(=O)COc2ncnc3ccccc23)CC1	–	–	–	37.3
Nc1nc(Nc2cccc3ccccc23)nc(C2CCCC2=O)n1 (stereo not given)	·	–	–	–
O=C(CSCc1c(F)cccc1Cl)NCCSCc1ccco1	–	–	·	–
O=C(CSc1nnnn1Cc1ccccc1)Nc1ccc2c(c1)OCO2	–	12.8	–	33.3
CC(=O)c1ccc(NS(=O)(=O)c2cccc(C)c2)cc1	–	35.5	–	88.6
Oc1ccc(-c2nnc(SCc3ccccc3)o2)cc1	–	46	–	61
COc1ccc(N(Cc2nnc3n2CCCCC3)C(=O)Nc2cccc(C)c2)cc1Cl	–	·	–	·
O=C(Nc1ccc(-c2nc3c(ccc4ccccc43)o2)cc1)c1ccco1	–	26	–	–
O=C(Nc1ccc2c(c1)OCCO2)C1CCN(C(=O)c2ccccc2)CC1	–	21	–	106
CC(C)COc1ccc(C(=O)NCC2(N3CCN(C)CC3)CCCCC2)cc1	–	·	–	·
CCc1ccc(CNC(=O)C(C)n2ccc3cc(S(=O)(=O)N4CCCCCC4)ccc32)cc1 (stereo not given)	–	·	–	·
N/C(=N\OC(=O)c1ccccc1[N+](=O)[O-])c1cccnc1	–	35	–	55
CC1=Nn2c(nc3sc4c(c3c2=O)CCCC4)SC1	–	24	–	–
Nc1nc(NCCO)nc(N2CCCCCC2)c1[N+](=O)[O-]	–	–	–	–
Oc1ccc2ccccc2c1CN1CCN(C/C=C/c2ccccc2)CC1	–	–	2.8µM	–
Cc1ccc(NC(=O)/C(C#N)=C/c2ccsc2)c(C)c1	–	43.4	–	101.8
CC(C)Oc1ccc(C(=O)/C(=C\c2cccs2)c2nc3ccccc3o2)cc1	–	38	–	+
SMILES	FMDV inh	CHX counter	Sm TGR inh	Shiga toxin inh
Cc1ccccc1-n1nc(CO)c(C(=O)NCC(c2ccccc2)c2ccccc2)n1	12.6µM	·	–	·
COCCNc1ccnc(-c2ccccc2C)n1	–	·	·	·
Cc1ccc(/C=N/N=C/c2ccc(C)cc2)cc1	–	37	–	74
COCC1CCN(C(=O)c2ccc3oc(C(C)C)nc3c2)C1 (stereo not given)	–	·	·	·
CC/C(C)=N\Nc1nc(-c2cc3cc(OC)ccc3oc2=O)cs1	–	34	–	73
Cn1c(N)c(C(=O)N/N=C/c2ccccc2)sc1=S	–	–	–	–
CCCCc1nnc(NC(=O)C=C(C)C)s1	–	–	–	–
CCOCC(=O)Nc1nnc(C2CCCCC2)s1	–	36	–	46
CCc1nc2ccc(C(=O)NCc3ccco3)cc2nc1CC	–	–	28µM	–
COc1ccc2c(c1)OC(C)CN(CC(=O)NCc1cn[nH]c1-c1ccc(F)cc1)C2 (stereo not given)	–	·	·	·
C#CCn1cc(/C=N/Nc2nc3ccccc3[nH]2)c2ccccc21	–	54	–	81
Cc1cc(N2CCCCC2)nc2ccccc12	–	11	–	–
O=C(CN1C(=O)NC2(CCCCC2)C1=O)Oc1ccc2c(C(F)(F)F)cc(=O)oc2c1	–	·	39.8µM	·
CC1=C(c2ccc(C)cc2)S(=O)(=O)NC1=NCc1cccc(F)c1	–	·	–	·
Cc1cc(/C=C(\C#N)C(=O)NCc2ccco2)c(C)[nH]1	–	–	?	–
Cc1oc(-c2cccc(Cl)c2)nc1CN(C)C1CCOC1 (stereo not given)	–	–	–	–
Cc1[nH][nH]c(=O)c1C(c1ccc(-c2ccccc2C(=O)O)o1)c1c(C)[nH][nH]c1=O	–	–	?	–
CC1=C(C(=O)Nc2cccc(C(F)(F)F)c2)C2(CCN(C(C)C)CC2)OC1=O	–	·	–	·
Cc1ccc(NC(=S)c2ccc3ccccc3n2)c(C)c1	–	30	–	85
C/C(=N\Nc1ccc(Cl)cc1)c1ccccn1	–	23.2	–	74.3
Cc1cccc(Nc2nc(-c3ccncc3)cs2)c1	–	42	–	143
COc1cc2c(cc1NC(=O)COC(=O)CNC(=O)c1ccccc1)oc1ccccc12	–	32	–	49
Nc1nc(CCl)nc(Nc2cccc3ccccc23)n1	?	–	16µM	–
Cc1ccc(/C=N/NC(=O)NC23CC4CC(CC(C4)C2)C3)o1	–	29	?	150
Cc1nn(-c2ccccc2)c(N)c1-c1ccccc1	–	38	–	64
SMILES	FMDV inh	CHX counter	Sm TGR inh	Shiga toxin inh
Cc1cc(Cl)ccc1NS(=O)(=O)c1cc2[nH]c(=O)c(=O)[nH]c2cc1C	–	·	–	·
O=C(NCc1ccccc1)c1cc2ccc(O)cc2oc1=O	–	21.4	–	42.2
CC(=O)Nc1ccc(NC(=O)c2oc3cc(C)c(C)cc3c2C)cc1	–	–	–	–
COc1ccc(S(=O)(=O)c2nnn(-c3ccc(C)c(Cl)c3)c2C)cc1	?	·	–	·
O=S(=O)(c1ccc2nc(Nc3ccc(Br)cc3F)ccc2c1)N1CCCCC1	–	·	–	·
CC1=NN(C(=O)c2nn(C)cc2Br)C(O)(C(F)(F)F)C1 (stereo not given)	–	35	–	60
COc1ccc(CN(C(=O)CSc2nnc(-c3ccc(F)cc3)o2)c2ccc(F)cc2)cc1	–	–	–	–
Cc1ccc2c(c1)C(=O)OC(C(=O)Nc1ncc(Cc3ccccc3Cl)s1)C2 (stereo not given)	–	·	–	·
COc1cccc(NC(=O)c2nc(SC)ncc2Cl)c1	–	–	–	–
O=C(CCS(=O)(=O)c1ccccc1)Nc1ncc([N+](=O)[O-])s1	–	–	45µM	–
CCCCn1c(N)c(-c2nc3ccccc3o2)c2c([N+](=O)[O-])nn(CC)c(=O)c21	–	–	–	–
CC(C)CNC(=O)COC(=O)c1ccc(F)cc1Cl	–	28.4	–	51.8
CC(C)c1ccc(N2C(=O)CS(=O)(=O)C23C(=O)N(Cc2cccc(F)c2)c2ccccc23)cc1 (stereo not given)	–	·	–	·
COc1ccc(CNC(=S)Nc2ccccc2-c2ccccc2)cc1	·	–	–	–
COC(=O)c1ccc(O)c(Sc2cc(C(=O)OC)ccc2O)c1	–	–	–	–
CCOC(=O)c1ccc(N2Cc3ccccc3C2=N)cc1	–	33.7	–	125.6
CCOc1cc(/C=N/Nc2nc3ccccc3[nH]2)cc(Br)c1OCC(=O)N(C)C	?	–	–	–
